mHTT CaM bind – mutant huntingtin-calmodulin interaction inhibitors – biochemical, AlphaScreen, primary screen | 3.6% of 190,000 active | AlphaScreen His-mHTT/GST-CaM binding, luminescence | AID 1671202, 2021 | P42858 | inhibition, % at 15 µM;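 also: 0% = both proteins with DMSO and 100% = one protein alone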
Pf apPOL block – Pf-apPOL inhibitors, biochemical, fluorescence. Recombinant Pf-apPOL, molecular beacon fluorescence, 1.5 h. inhibition, % at 10 µM. 0.25% of 210,000 active. AID 1794808, 2022
An asterisk follows results filed as active; . = not tested or not shown. The sample as a whole holds a higher share of hits than the screen did. Rule as the data show it: active = inhibition above about 50%; inactive = the rest.

SMILES | mHTT CaM bind | Pf apPOL block
COc1ccc(CC(=O)Nc2sc(-c3ccccc3)cc2C(N)=O)cc1OC | 83* | -42
COCC(=O)N1CCc2c(c(C(=O)NCc3cccc(C)c3)nn2C)C1 | -2 | -3
CC(O)c1nc2ccccc2n1Cc1ccccc1 (centres undefined) | 6 | -10
O=C(NC(Nc1ccc(Cl)cc1)C(Cl)(Cl)Cl)c1cccc([N+](=O)[O-])c1 (centres undefined) | 99* | -2
CCc1cccc(N2C=C(C#N)S(=O)(=O)c3cc(F)ccc32)c1 | -4 | -1
O=[N+]([O-])c1ccc(O)c(C2=NNC(c3ccc(Cl)cc3)C2)c1 (centres undefined) | 55* | -1
Cc1ccccc1CN1C(=O)C(=O)c2ccccc21 | 33 | -4
Cc1ccc(C(=O)N2CCC(c3nc4ccncc4n3CC(C)C)C2)s1 (centres undefined) | 3 | -6
O=C1CC(c2cccs2)CC2=C1C(c1cc(=O)c3cc(Cl)ccc3o1)Nc1ccccc1N2 (centres undefined) | 23 | -5
CC1CCN(C(=O)C2=CN(c3cccc(C#N)c3)c3ccccc3S2(=O)=O)CC1 | -4 | 0
Cn1nc(C(=O)NCc2ccccc2)c2c1CCN(C(=O)c1ccc(Br)o1)C2 | 16 | -4
COc1cc(C=C2SC(=S)N(C(C(=O)O)C(C)C)C2=O)cc(OC)c1O (centres undefined) | 61* | -23
CCOc1ccc(C(=O)N2CCc3c(c(C(=O)NCc4ccccc4)nn3C)C2)cc1 | -17 | -11
Cc1nc(CSc2ccc3nnc(-c4ccccn4)n3n2)cs1 | 76* | -4
COc1ccccc1-n1nc(C(=O)N2CCC(C)CC2)c2ccccc2c1=O | -5 | 0
COc1cc(C2=NC(=Cc3ccccc3)C(=O)O2)cc(OC)c1OC | . | -7
COc1ccc(NC(=O)CN2C(=O)CC(c3ccco3)Sc3ccccc32)c(OC)c1 (centres undefined) | 92* | -3
CCN1CCN(C2CCN(C(=O)c3ccc(C)cc3)CC2)C1=O | -9 | -5
CC(C)c1cc(C2CCCN2C(=O)Nc2ccc3c(c2)OCCO3)on1 (centres undefined) | 5 | 2
COc1cccc(C(=O)NCCSc2ncc(-c3ccc(F)cc3)[nH]2)c1OC | -12 | -9
Cc1ccc(S(=O)(=O)CC(SC#N)c2ccccc2)cc1 (centres undefined) | -12 | -5
CC(C)CN1CCn2cc(C(=O)N3CCN(c4ccc(Cl)cc4)CC3)nc2C1 | 92* | -9
COc1ccc(NCc2ccc([N+](=O)[O-])s2)cc1OC | 65* | 4
O=[N+]([O-])c1ccc(Sc2cccc3cccnc23)c2ncccc12 | 4 | -8
NC(=O)NC(=O)Nc1ccc(I)cc1 | -7 | -7
SMILES | mHTT CaM bind | Pf apPOL block
COc1cccc(CC(=O)NNC(=O)NC(=O)c2ccccc2Cl)c1 | . | 54*
CCN1CCCc2cc(C(=O)NC(C)C)sc21 | -6 | -2
Cc1ccc(N2C(=O)S/C(=C\c3ccc(O)cc3)C2=O)cc1 | 12 | -3
O=C(Nc1nnc(COc2ccccc2)o1)c1cc(Cl)sc1Cl | 56* | -257
COc1cc(NCc2ccccc2Cl)cc(OC)c1 | 75* | 3
Cc1cccc(Nc2nc(-c3ccccn3)cs2)c1 | 97* | -1
CC(C)(Oc1ccc(Cl)cc1)C(=O)N1CCN(c2ccc(F)cc2)CC1 | 94* | -2
Cc1ccccc1CC(=O)N1CCc2cn(C)c3cccc(c23)C1 | 42 | -2
CC1(C)CC(=O)C2=C(C1)N(c1ncn[nH]1)C(N)=C(C#N)C2c1ccc(Cl)cc1Cl (centres undefined) | 0 | -2
COc1ccccc1N1CCN(C(=O)c2nn(-c3ccc(F)cc3)c(=O)cc2OC)CC1 | -6 | -7
O=[N+]([O-])c1ccc(-c2ccc(N=Cc3ccccc3)cc2)cc1 | -4 | 19
CC1CCCN(Cc2ccccc2[N+](=O)[O-])C1 (centres undefined) | -1 | -3
CCc1ccc(C=C2Oc3c(ccc(O)c3CN3CCCC3)C2=O)cc1 | 22 | -114
Cc1ccc2nc3c(cc(C(=O)NCCc4ccccc4)c(=N)n3Cc3ccco3)c(=O)n2c1 | 56* | -1
Cc1nc(C)c(C(=O)Nc2cc(F)ccc2F)s1 | -5 | -2
CCCCC[C@@H](C)N1C[C@H](COCc2ccccc2)Oc2cc(N3CC[C@H](O)C3)ccc2S1(=O)=O | 78* | -10
Cc1ccc(S(=O)(=O)C(CN)c2cccs2)cc1 (centres undefined) | -16 | 69*
N#CC1=C(N)Oc2n[nH]c(-c3ccccc3)c2C1c1cccc([N+](=O)[O-])c1 (centres undefined) | 11 | -4
O=C(O)COc1ccc2c(c1)OC(=Cc1ccccc1Cl)C2=O | 9 | -3
COCOCCn1cc(CN2CCS(=O)(=O)N(Cc3ccc(-c4cccc(CO)c4)cc3)C(C(C)C)C2=O)nn1 (centres undefined) | 23 | -11
CC(C)(C)c1ccc(N2C(=O)CC(c3ccccc3)C2=O)cc1 (centres undefined) | . | 2
Cc1ccc(C)c(C(=O)N2CCc3c(c(-c4nc(C)no4)nn3C)C2)c1 | 0 | 0
O=C(Cc1nc(-c2ccccc2)n[nH]1)Nc1ccc(Cl)cc1 | -6 | -1
COC(=O)c1ccc2c(=O)n(-c3ccccc3)c(N3CCC(C)CC3)nc2c1 | -34 | 1
COc1ccc(NC(=O)CN(c2cccc([N+](=O)[O-])c2)S(C)(=O)=O)c(OC)c1 | 8 | -4
SMILES | mHTT CaM bind | Pf apPOL block
CC(C)C(=O)Nc1ccc(O)c(-c2nc3ccccc3o2)c1 | 3 | -6
CCSc1nnc(-c2nn(C)c3c2CN(C(=O)COc2ccc(Cl)cc2)CC3)n1C | -3 | -3
CN(C)C(=O)C1=CCN(C(=O)NC2CCCC2)CC1 | 2 | 5
O=C1NC(c2ccccn2)Nc2sc3c(c21)CCC3 (centres undefined) | 69* | 0
N#CC1=C(S)NC2=C(C(=O)CCC2)C1Cc1ccccc1 (centres undefined) | 59* | -6
Cc1ccc(Cl)cc1NC(=O)C1CC(=O)N(CCc2c[nH]c3ccc(F)cc23)C1 (centres undefined) | 89* | -4
COc1cccc(C2C(C#N)=C(N)Oc3n[nH]c(C)c32)c1 (centres undefined) | -1 | 0
Cc1cccc(C)c1NC(=O)c1ccco1 | -9 | -6
COc1ccc(CNc2ccc3c(c2)CCC3)cc1Br | 77* | 4
O=C1C2C3C=CC(O3)C2C(=O)N1c1cc(C(F)(F)F)ccc1Cl (centres undefined) | -4 | -3

Bioassay records from PubChem.
